A selection: hits, their analogues and other compounds. The true share with any hit is near 21%.
Pf growth 48h – Primary qHTS for delayed death inhibitors of the malarial parasite plastid, 48 hour incubation | P. falciparum luciferase growth in erythrocytes, 48 h | Potency, µM (doses to about 28.7 µM), inactives show at the top dose activity change, negative = inhibition, actives largely listed as inhibitors | 5.9% of 310,000 active; further: potency means the concentration at half of the fitted maximal effect; on the % scale 0 is the no-effect control and ±100 the full control effect
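Firefly luciferase activity from engineered P. falciparum reports growth; inhibitors lower the luminescent signal. Cultures contained 2% hematocrit erythrocytes at 0.1% final parasitemia.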
HCV inhibitor – qHTS Assay for Inhibitors of Hepatitis C Virus (HCV). Huh7.5.1 HCVcc-Cre infection, luciferase reporter, 44 h. Potency, µM (top dose mostly 41.8 µM), for inactives: at the highest dose activity change, negative = inhibition, hits mostly inhibitors. 3.4% of 340,000 active. AID 651820, 2012; further: potency means the concentration at half of the fitted maximal effect; on the % scale 0 is the no-effect control and ±100 the full control effect
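Whole-lifecycle infectious HCVcc-Cre system; cells 1,000/well, compound then virus (~0.5 moi) added 4 h after plating, 44 h culture. Luciferase read 15 sec following 15 min substrate incubation, room temp.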
Pf growth 96h – Primary qHTS for delayed death inhibitors of the malarial parasite plastid, 96 hour incubation; 6.9% of 320,000 active; AID 504834, 2011; Potency, µM (series often up to 28.7 µM), for the others: at the highest dose activity change, negative = inhibition, actives largely listed as inhibitors; P. falciparum luciferase reporter growth, 96 h; further: potency means the concentration at half of the fitted maximal effect; on the % scale 0 is the no-effect control and ±100 the full control effect
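Luminescence readout: decreased luciferase signal marks inhibited growth of reporter-expressing P. falciparum in infected red cells (2% hematocrit, 0.05% parasitemia final), exposed to compound two generations (96 h, 37 C, 5% CO2).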
Shiga toxin inh – A qHTS for Small Molecule Inhibitors of Shiga Toxin; Vero cells, Shiga toxin protein synthesis inhibition reporter; inhibition, % at 38.7 µM; 9.2% of 290,000 active; AID 2315, 2010; in the data active means inhibition mostly above about 28%, no sharp cut-off; inactive means mostly below about 43%; further: 0% is about no effect
Cycloheximide cs – Cycloheximide Counterscreen for Small Molecule Inhibitors of Shiga Toxin. max response, %. AID 2314, 2010. cell reporter, cycloheximide protein synthesis inhibition counterscreen. 12% of 300,000 active; in the data active means max response mostly above about 13%, no sharp cut-off; inactive means mostly below about 14%; further: read at 38.3 µM for the half of the compounds with a filed dose; 0% is about no effect
AMA1 RON2 block – qHTS for Inhibitors of AMA1-RON; Towards Development of Antimalarial Drug Lead: Primary Screen; Plasmodium falciparum AMA1 (3D7) - RON2 peptide interaction; AlphaScreen AMA1-biotinylated RON2 peptide binding; Potency, µM (top dose mostly 58.2 µM), for the others: at the top dose activity change, negative = inhibition, usual class: inhibitors; 0.2% of 360,000 active; AID 720542, 2013;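 further: potency means the concentration at half of the fitted maximal effect; 0% = vehicle wells and -100% = peptide control; nearly all actives have a fitted effect of over 45% in size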
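AMA1 (3D7) with his tag at 25 nM final met compounds first, then biotinylated RON2 peptide at 25 nM; detection used donor plus acceptor beads, 10 µg/mL apiece, read by AlphaScreen after 30 min at room temperature.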
Numbers without * were called inactive; ? = inconclusive; · = no result given; + = active, no number; [ ] = another dose, or the depositor's remark. Unless noted, the call rests on the fitted dose curve; in most records, active means well fitted curve in the direction sought with a large enough effect; inconclusive means small, poorly fitted or top-dose-only effect, or another doubt; inactive means no such curve, though single readings can be large; an effect the other way counts as inactive or inconclusive.

SMILES	Pf growth 48h	HCV inhibitor	Pf growth 96h	Shiga toxin inh	Cycloheximide cs	AMA1 RON2 block
CCc1ccc(NC(=O)c2noc3c2CCc2ccccc2-3)cc1	·	-4%	?	27	10	-3%
Cc1ccc(-n2nc3c(N4CCC(C(=O)NCCc5ccccc5C)CC4)nnc(C)c3c2C)cc1	?	7.9µM*	31%	9	12	4%
CSCCC(NS(=O)(=O)c1ccccc1F)C(=O)NCc1ccncc1 (configuration not stated)	-14%	17%	15%	·	·	0%
Cc1nc(C(=O)N/N=C/c2[nH]ncc2Br)cs1	1.7µM*	-9%	1.5µM*	45	35*	73%
CN(C(=O)CCCOc1ccc2[nH]c(=O)ccc2c1)C1CCCCC1	?	·	0.6µM*	·	·	·
CC(C)NC(=S)N/N=C/C1=CCC2CC1C2(C)C (configuration not stated)	13µM*	?	?	-16	-7	22%
O=C(c1ccc(N2CCOCC2)cc1)c1cccs1	204%	?	-10%	53*	31*	-15%
CN1CCN(CCOC2c3ccccc3CSc3ccc(Cl)cc32)CC1 (configuration not stated)	?	?	10µM*	-9	-6	-25%
COc1cccc(CC2(CO)CCCN(S(=O)(=O)N(C)C)C2)c1 (configuration not stated)	-7%	-9%	6.6µM*	15	5	6%
CCC(=O)c1c[nH]c(C(=O)NCCCN2CCOCC2)c1	1%	12%	16%	-10	5	-10%
O=C(CN1C(=O)CCC1=O)Nc1ccc(Br)cc1	0%	-18%	12%	36	-3	2%
CS(=O)(=O)Nc1cccc(-c2cc(NC=O)c3ncc(-c4ccc(F)c(Cl)c4)n3c2)c1	·	·	·	·	·	49%
Cc1ccc(-n2c(C)nnc2SCC(=O)N(C)C2CCS(=O)(=O)C2)cc1 (configuration not stated)	?	8%	?	·	·	-7%
Cc1ccc(C(=O)NCCc2cccs2)cc1	223%	-21%	?	-13	1	3%
O=C(Nc1ccncc1)c1cc(F)cc(F)c1	?	-9%	2.9µM*	-8	-2	-4%
CCOc1cccc(CN2CCC(Oc3ccc(C(=O)N4CCCC4)cc3)CC2)c1	?	1%	?	16	9	-10%
CC(C)CCn1c(COc2ccccc2)nn(CCC#N)c1=S	-5%	-6%	1%	-2	1	9%
COc1ccc(Cc2nc3ccc(C(=O)N4CCC(C(N)=O)CC4)cc3o2)cc1	·	·	·	·	·	3%
COC(=O)c1ccc(NC(=O)c2sc3nc(-c4ccccc4)cn3c2C)cc1	?	?	20%	18	-2	-7%
Cc1cc2nc(C3CCCN(C(=O)NCc4ccccc4)C3)[nH]c2cc1C (configuration not stated)	50%	-23%	38%	47	35*	0%
CC(=O)c1ccc(OCC(C)C)c(CN2CCCCC2)c1	-3%	17%	3.7µM*	-25	-10	4%
CCCCc1nc2c(C)c(N)cnc2n1Cc1cccc([N+](=O)[O-])c1	-20%	-15%	?	3	-2	1%
CCCCCCCCCCC(C)=O	·	·	·	-6	-5	·
O=C1CCCN1CCCNc1nc(NCc2cccs2)nc2ccsc12	·	·	·	·	·	2%
COC(=O)c1ccc(NC(=O)c2cccc(NC(=O)c3ccco3)c2)cc1	-15%	?	?	-11	-2	8%
SMILES	Pf growth 48h	HCV inhibitor	Pf growth 96h	Shiga toxin inh	Cycloheximide cs	AMA1 RON2 block
CC1(C(=O)NS(=O)(=O)C2CC2)CCCN(C(=O)Cc2ccc(F)cc2)C1 (configuration not stated)	·	·	·	·	·	12%
CCOC(=O)Cc1cnc(NC(=O)CSc2nc(N)cc(=O)[nH]2)s1	-1%	9%	?	-11	-2	-5%
CC(=O)c1sc(NCc2ccc(C)cc2)nc1C	158%	-15%	172%	103*	43*	0%
CCOC(=O)C1CCCN(C(=S)NC2CCCC2)C1 (configuration not stated)	-2%	2%	16%	-2	-2	-16%
O=C(Nc1c(-c2ccccc2)[nH][nH]c1=O)c1ccco1	·	·	·	·	·	11%
O=[N+]([O-])c1ccccc1N/N=C/c1cc2ccccc2nc1Cl	91%	-1%	·	+	38	-14%
COc1cccc(NC(=S)NCc2cccnc2)c1	4%	9%	?	18	-3	-8%
CCOCCCNC(=O)c1ccc(Br)cc1	46%	8%	106%	57	26*	-15%
O=C1CSC(c2ccccc2[N+](=O)[O-])N1c1cccc(F)c1 (configuration not stated)	-8%	8%	2.3µM*	-4	8	14%
COc1cccc2cc(-c3nc4ccccc4[nH]3)c(=O)oc12	109%	19%	24%	·	32*	-6%
CCN1CCN(C(=O)C2CCN(c3nnc(C)c4c(C)n(-c5ccc(C)cc5)nc34)CC2)CC1	?	8.9µM*	?	-13	-1	0%
CCn1cc(C(=O)NC(=S)Nc2cccc(O)c2)cn1	·	3%	110%	58*	28*	5%
Cc1cccc(OCC(=O)Nc2ccc(S(=O)(=O)N3CCN(C)CC3)cc2)c1	?	?	?	9	-3	-5%
CC1(CO)COC(c2ccccc2)=N1 (configuration not stated)	18%	3%	34%	2	-3	-2%
CSc1ccc(/C=C/c2ccc3cccc(O)c3n2)cc1	-19%	?	-26%	115*	44*	46%
COc1ccc(S(=O)(=O)N2CCCCCC2)cc1C(=O)NCc1ccc(C)cc1	15µM*	-25%	12µM*	·	·	15%
Cc1cc(C)cc(-n2c(N)c(C(=O)Nc3c(C)n(C)n(-c4ccccc4)c3=O)c3nc4ccccc4nc32)c1	12%	?	2.9µM*	-4	4	-7%
O=C(N/N=C\c1c(O)ccc2ccccc12)c1ccc(S(=O)(=O)N2CCCCC2)cc1	1.5µM*	5µM*	85%	-16	-2	18%
O=C(Nc1cccs1)Nc1ccccc1Br	78%	?	?	47*	30*	-4%
Cn1c(Nc2ccc(F)cc2)nc2ccccc21	5%	-6%	-1%	18	10	-4%
COc1ccc(-c2cc(C(=O)N3CCN(C(c4ccccc4)c4ccccc4)CC3)no2)cc1OC	7.4µM*	?	-7%	25	2	-7%
C[C@H](NC(=O)[C@@H]1CCCN1C(=O)[C@@H]1CCCN1C(=O)c1cccc2ccccc12)c1ccccc1	·	·	·	·	·	-2%
COc1ccc(N2CCN(C(=O)CSc3ccccc3)CC2)cc1	16%	-9%	12%	32	17	0%
CCOC(=O)C1=C(c2ccccc2)N=c2s/c(=C\c3cc(OC)c(OC)c(OC)c3)c(=O)n2C1c1cccs1 (configuration not stated)	0.66µM*	-15%	?	25	4	22%

Assay outcomes as filed in PubChem BioAssay.
